# Source: PubChem BioAssay (several laboratories)
# HSV replic up = enhancers of HSV replication in host cells, fold increase, host cell viability; 220,000 tested, 0.005% active; maximum fold increase; HSV replication augmentation in cells; in the data active = maximum fold increase above about 1.5; tested in PC3 cells
# V-ATPase pHluor = regulators of yeast V-ATPase proton pumping, primary screen, pHLuorin cytosolic pH fluorescence; response, % at 10 µM; 350,000 tested, 0.37% active; AID 504577, 2011; S. cerevisiae; in the data active = response mostly above about 7.3%, no sharp cut-off; inactive = mostly below about 5.4%; also: actives read high
# Wee1 degr inh = Wee1 degradation inhibitors, primary screen, cell-based, HeLa, Wee1K328M-luciferase, luminescence | Wee1-like protein kinase (Homo sapiens), P30291 | HeLa Luc-Wee1K328M stability; 100% = proteasome inhibitor MG132 effect | reporter increase, % at 5 µM | 220,000 tested, 1.2% active | AID 1321, 2008;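 active = activation above the mean of all tested compounds plus 3 SD, set per screening run, cut at about 8.8% in these data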;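 also: cells exposed to compound for 20 h before luminescence read; 0% = DMSO alone and 100% = MG132 at 30 µM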
# L929 necroptosis = inhibitors of zVAD-triggered necroptosis, primary screen, L929 cells. 220,000 tested, 0.38% active. L929 zVAD necroptosis rescue, ATP luminescence, 24 h; with zVAD 60 µM. viability rescue, % at 10 µM;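 active = activation, scaled between plate controls, above about 75%, limit read from the data; inactive = activation under that limit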;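 also: 0% = zVAD with DMSO and 100% = DMSO alone without zVAD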
# TNF death inh = inhibitors of TNF-alpha triggered necroptosis, primary screen, cell-based, Jurkat FADD-/-, single concentration; Jurkat FADD-/- TNF necroptosis rescue, ATP luminescence, 24 h; 0 = TNF only, 100 = no-TNF cells; 220,000 tested, 0.068% active; activation (protection from cell death), % at 10 µM;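 active = activation, meaning protection from cell death, of at least 50% relative to plate controls; inactive = activation below 50%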;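 also: necroptosis triggered by 40 ng/mL TNF-alpha added together with compound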
# VATPase regulator = yeast V-ATPase proton pumping modulators, confirmation, S. cerevisiae, pH-sensitive GFP, second cherry-pick. 980 tested, 2% active. response, % at 10 µM. S. cerevisiae pHLuorin cytosolic pH, V-ATPase proton transport. shares compounds with V-ATPase pHluor; in the data active = response above about 24%;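 also: plate controls were vehicle wells for no effect and positive control wells for full effect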
# The depositor's hits bear a star; i = inactive; x = no result shown. A selection: hits, their analogues and other compounds. The true share with any hit is near 1.4%.
SMILES,HSV replic up,V-ATPase pHluor,Wee1 degr inh,L929 necroptosis,TNF death inh,VATPase regulator
COc1ccc(OCC(=O)Nc2ccc(OC)c(S(=O)(=O)N3CCCCC3)c2)cc1,x,0,x,x,x,x
C/C(=N\NC(=O)c1ccc(NS(=O)(=O)c2cccs2)cc1)c1cccs1,i,4,0,9,2,x
COC(=O)Nc1csc2c1NC(=O)CCCC2,i,-4,0,0,0,x
CCCCNC(=O)COC(=O)CCC(=O)c1ccc(F)cc1,i,2,-1,0,0,2
O=C(Cc1ccc([N+](=O)[O-])cc1)Nc1cccc(C(F)(F)F)c1,i,12*,-2,2,5,-2
C#CCNC(=O)C1=C[C@H](C(C)(C)C)C[C@H](OCCCCO)O1,i,16*,x,x,x,2
CCN(CC)C(=O)CNC(=O)Cc1ccc(Cl)cc1,i,9.5*,4,0,0,2
CCOC(=O)c1ccc(NC(=O)C(=O)NCc2ccncc2)cc1,i,11*,-1,0,-5,1
O=C1C2C3C=CC(C3)C2C(=O)N1c1nccs1 (stereo not drawn),i,9.4*,0,-1,-1,1
COC(=O)Cc1cc(OC)c(OC)cc1S(=O)(=O)N(C)C,i,-1,0,0,-1,x
O=C(CNC(=O)C12CC3CC(CC(C3)C1)C2)N1CCCC(C(F)(F)F)C1 (stereo not drawn),x,-2,x,x,x,x
C=CCNC(=O)/C(=C\c1ccc([N+](=O)[O-])cc1)NC(C)=O,i,13*,2,0,-3,1
CN(C)C(CNC(=O)c1ccc(S(=O)(=O)Nc2cccc(C(F)(F)F)c2)cc1)c1ccco1 (stereo not drawn),x,10*,x,x,x,2
